# KB-3-1 cytotox: kills parental KB-3-1 adenocarcinoma cells; KB-3-1 viability, CellTiter-Glo ATP luminescence, 72 h; Potency, µM (top dose mostly 46.1 µM), usual class: cytotoxic; 400,000 tested, 1.4% active; AID 1347075; further: on the % scale 0 is the no-effect control and ±100 the full control effect; nearly all actives have a fitted effect of over 60% in size
#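 KB-3-1 parental drug-naive adenocarcinoma cells in DMEM/10% FBS, incubated 72 h at 37 C with pin-transferred compounds across a concentration series. Viability by CellTiter-Glo luminescence; concentration-response curves fitted after normalization.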
# KB-V1 MDR tox: KB-V1 MDR subline cytotoxicity; KB-V1 MDR cells viability, CellTiter-Glo, 72 h; Potency, µM (titrated, usually from 46.1 µM), usual class: cytotoxic; 400,000 tested, 3.4% active; further: on the % scale 0 is the no-effect control and ±100 the full control effect; nearly all actives have a fitted effect of over 60% in size
#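 KB-V1 cells (P-gp-expressing MDR subline of KB-3-1) in phenol-red-free DMEM with 10% FBS were exposed to library compounds over a concentration series for 72 h at 37 degrees C. Viability read by CellTiter-Glo luminescence; concentration-effect curves fitted after normalization.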
# HT1080NT lethal: kills 2HG-producing HT-1080-NT fibrosarcoma cells | 360,000 tested, 1.6% active | AID 686970 | HT-1080-NT fibrosarcoma viability, CellTiter-Glo ATP luminescence, 48 h | Potency, µM (titrated, usually from 46.1 µM), inactives show at the highest dose activity, negative = less viability, usual class: cytotoxic;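 further: NT is the 2HG producing partner of a matched IDH1 knockdown line; 0% = DMSO-treated cells and -100% = media-only wells without cells; nearly all actives have a fitted effect of over 55% in size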
#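 Viability of the 2HG-overproducing fibrosarcoma line after 48 hours of compound exposure at 37 degrees C was determined by luminescence with CellTiter-Glo, and concentration-effect curves were then fitted and categorized.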
# HepG2 tox: counter-screen for TGF-b inhibitors: cytotoxicity in HepG2 cells; AID 588856; 410,000 tested, 0.76% active; HepG2 CAGA-GFP viability, ATP luminescence, 18 h; Potency, µM (highest dose often 46.1 µM), inactives show at the highest dose activity change, negative = cytotoxicity, most hits filed as cytotoxic
#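 CellTiter-Glo luminescence gave cytotoxicity after 18 hours at 37 degrees C. The cells were HepG2 CAGA-GFP in 1% FBS DMEM, stimulated with 500 pg/mL TGF-beta after compound addition. %Activity was normalised to no-cell wells (complete cell-killing) and DMSO (no toxicity), and curves were fitted and classified.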
# TGFb inhibitor: blocks TGF-b signaling. Potency, µM (series often up to 46.1 µM), inactives show at the highest dose activity, negative = inhibition, actives largely listed as inhibitors. 410,000 tested, 1.2% active. HepG2 CAGA-GFP TGF-b/SMAD3 reporter, GFP fluorescence, 18 h; TGF-beta stimulated, 500 pg/mL final; further: on the % scale 0 is the no-effect control and ±100 the full control effect; nearly all actives have a fitted effect of over 65% in size
#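 Read-out: total well GFP (ex488/em500-530) summed from mean per-cell fluorescence. Cells: HEPG2 CAGA-GFP, 1% FBS DMEM, 18 h at 37 degrees C with 500 pg/mL final TGF-beta. Unstimulated wells served as the full-inhibition control; stimulated DMSO wells = 0%.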
# HT1080 IDH1KD tx: HT-1080 IDH1 knockdown cell toxicity (counter line); HT-1080 IDH1 knockdown viability, ATP luminescence, 48 h; Potency, µM (series often up to 46.1 µM), inactives show at the highest dose activity, negative = toxicity, most hits filed as cytotoxic; 360,000 tested, 2% active;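 further: 0% = DMSO wells and -100% = cell-free medium wells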
#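 HT-1080-IDH1KD cells (IDH1 knocked down), 750/well in RPMI with 5% FBS, treated with compound 48 h at 37 degrees C. Viability by CellTiter-Glo luminescence, normalised to DMSO and no-cell wells; concentration-response curves classed.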
# * = called active by the depositor; i = inactive; u = inconclusive; x = no result given; ! = repeats disagree. Rows were chosen to be rich in hits. Some 6.6% of all compounds tested hit in one or more screens of this group. The call rests on the fitted dose curve; in most records, active means well fitted curve in the direction sought with a large enough effect; inconclusive means small, poorly fitted or top-dose-only effect, or another doubt; inactive means no such curve, though single readings can be large; an effect the other way counts as inactive or inconclusive. Potency means the concentration at half of the fitted maximal effect.
SMILES,KB-3-1 cytotox,KB-V1 MDR tox,HT1080NT lethal,HepG2 tox,TGFb inhibitor,HT1080 IDH1KD tx
CCOc1cc(-c2nc(-c3ccc(-c4ccc(C)cc4)nc3OC)no2)cc(OCC)c1OCC,i,i,x,-55.4%,5.5%,x
CC(=O)Oc1ccc2c(=O)c(Oc3ccccc3)coc2c1OC(C)=O,u,13µM*,1.1%,0.1%,-23.9%,-6.2%
O=C(CN1C(=O)c2cccc3cccc1c23)N1CCN(c2ccccc2)CC1,i,i,2.3%,-4.5%,-21.2%,u
Cc1ccc(CC(=O)NCc2ccc(Cl)cc2)cc1,i,u,20.6µM*,-20.5%,-17.2%,9.2µM*
CCOC(=O)c1sc(NC(=O)c2cc(-c3ccccc3)nc3ccccc23)c(C#N)c1C,14.6µM*,u,2.91µM*,-4.0%,u,5.17µM*
Clc1ccc2ccc3cccnc3c2n1,i,i,-0.8%,-48.7%,-29.6%,3.5%
CC(C)N(C(=O)COC(=O)c1ccccc1C(=O)c1ccc(Cl)c([N+](=O)[O-])c1)C(C)C,i,i,18.4µM*,-3.3%,2.6%,20.6µM*
COc1cccc(NC(=O)C(=O)NCCc2ccc(F)cc2)c1,i,i,6.7%,20µM*,-10.4%,16.6%
CCCC(=O)NC(c1cccc([N+](=O)[O-])c1)c1ccc2cccnc2c1O (centres undefined),9.2µM*,u,u,-16.0%,-27.6%,u
Cc1cc(C)cc(N(CCC#N)C(=O)COC(=O)CCc2c[nH]c3ccccc23)c1,i,20.6µM*,-3.8%,-17.6%,1.7%,-8.2%
S=c1[nH]nc(-c2ccc3ccccc3n2)n1-c1cc(Cl)cc(Cl)c1,i,16.4µM*,0.9%,8.2%,-13.3%,8.7%
Cc1cccc(OCCCC(=O)Nc2nc3ccccc3[nH]2)c1,u,20.6µM*,-14.9%,-5.8%,u,-20.7%
CCc1ccc(NC(=O)C(=O)c2ccccc2NC(C)=O)cc1,i,23.1µM*,-4.1%,5.0%,-16.0%,-3.5%
C=CCc1cc(OC)ccc1OCC(O)CN1CCN(c2ccc(OC)cc2)CC1 (centres undefined),i,18.4µM*!,-9.9%,-36.6%,u,-24.6%
CCCC(=O)NC(c1ccccc1OC)c1ccc2cccnc2c1O (centres undefined),u,u,u,-21.1%,-15.4%,u
COc1ccc(OCc2cccc(C(=O)Nc3ccc(CN4CCCCC4)cc3)c2)cc1,u,i,-1.3%,-58.9%,u,-18.7%
C#CCn1c(S(=O)(=O)Cc2ccccc2Cl)nc(-c2ccccc2)c1-c1ccccc1,i,i,-0.6%,-56.7%,5.7%,-7.2%
CCN(CC)S(=O)(=O)c1ccc(NC(=O)[C@H](CSCc2ccccc2)N2Cc3ccccc3C2=O)cc1,x,x,4.8%,-18.1%,21.5%,-5.8%
CC1CCCCN1C(=O)Cn1c(SCC(=O)N(C)c2ccccc2)nc2ccccc21 (centres undefined),i,i,x,-2.6%,5.0%,x
O=C(/C=C/c1cccs1)Nc1cccc(NC(=O)/C=C/c2cccs2)n1,23.1µM*,23.1µM*,-10.3%,-18.7%,1.0%,-24.6%
CC(C)C(c1nnnn1C1CCCC1)N1CCc2ccccc21 (centres undefined),i,i,-5.0%,-16.5%,-7.8%,-3.6%
Brc1ccc(-c2nn3c(-c4ccco4)nnc3s2)o1,u,16.4µM*,3.6%,-0.5%,0.0%,-2.6%
O=C(Nc1ccc2ccccc2c1)Nc1nnc(-c2cccnc2)s1,u,i,x,x,x,x
CCOC(=O)C(=O)NNc1ccc(F)cc1,u,i,11.6µM*,4.9%,14.4%,8.2µM*
COc1ccc(CCNC(=S)Nc2cc(C)cc(C)c2)cc1,i,18.4µM*,-7.3%,-34.4%,11.3%,2.0%
SMILES,KB-3-1 cytotox,KB-V1 MDR tox,HT1080NT lethal,HepG2 tox,TGFb inhibitor,HT1080 IDH1KD tx
Cc1cccc(C(=O)N2CCc3cc(CNC(=O)c4cc5ccccc5[nH]4)ccc32)c1,i,i,x,-6.1%,2.1%,x
O=c1cc(CCl)nc2sc3ccccc3n12,u,i,16.4µM*,15.8µM*,u,u
CCCN(CC(=O)Nc1cc(Cl)ccc1Cl)C(=O)c1ccc(N2CCCC2=O)cc1,u,7.31µM*,0.2%,-2.0%,-8.9%,-2.4%
Cn1cnnc1Sc1nc([N+](=O)[O-])nn1C,i,i,9.3%,-2.2%,-3.8%,13.6%
CC1CCN(CCOCCOc2ccccc2-c2ccccc2)CC1,i,11.6µM*,-12.2%,-30.4%,-12.1%,u
CC(=O)c1ccccc1OCC(O)Cn1c(CO)nc2ccccc21 (centres undefined),i,i,x,-8.9%,0.2%,x
O=C(O)c1ccc(N/N=C/C2=C(N3CCOCC3)C(=C\c3ccccc3)/CC2)cc1,i,i,14.6µM*,-39.0%,u,14.6µM*
